Measurements published in PubChem BioAssay (NCATS).
Records with an inconclusive call do not appear. Active and inactive are the calls of the source. Calls come from the whole dose curve; as a rule, active = well fitted curve in the direction sought with a large enough effect; inconclusive = small, poorly fitted or top-dose-only effect, or another doubt; inactive = no such curve, though single readings can be large; an effect the other way counts as inactive or inconclusive.

What was measured:
[1] = Quantitative High-Throughput drug screen in 47 multiple myeloma cell lines against the NCATS MIPE library collection: ARP1_JJKsccF8 cell viability assay (AID 1918928; note: nearly all actives have a fitted effect of over 40% in size; note: potency is the fitted concentration of half-maximal effect)
How it was run: (§1)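 Myeloma cells at 500 per well in 1536-well format treated with MIPE 4.0 library by pin transfer for 48 h at 37C, 5% CO2. Viability from ATP luminescence (CellTiter-Glo), normalized to DMSO (100%) and media-only (0%) wells.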

[2] = Quantitative High-Throughput drug screen in 47 multiple myeloma cell lines against the NCATS MIPE library collection: ARD_JJKsccE7 cell viability assay (AID 1918929; note: potency is the fitted concentration of half-maximal effect)
How it was run: (§2)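 Inhibition of cell viability is measured here. Each line was plated at 500 cells per well, treated with MIPE 4.0 drugs, kept 48 hours at 37C, then assayed for ATP content by CellTiter-Glo luminescence.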

[3] = Quantitative High-Throughput drug screen in 47 multiple myeloma cell lines against the NCATS MIPE library collection: KMM1_JCRB cell viability assay (AID 1918960); note: nearly all actives have a fitted effect of over 30% in size; note: potency is the fitted concentration of half-maximal effect
How it was run: as §1

[4] = Quantitative High-Throughput drug screen in 47 multiple myeloma cell lines against the NCATS MIPE library collection: JIM3_ECACC cell viability assay (AID 1918963; note: nearly all actives have a fitted effect of over 35% in size; note: potency is the fitted concentration of half-maximal effect)
How it was run: (§3)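 Primary qHTS used for cherry-picking: cells at 500/well, library compounds for 48 h (37C, 5% CO2), luminescent ATP assay.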

[5] = Quantitative High-Throughput drug screen in 47 multiple myeloma cell lines against the NCATS MIPE library collection: INA6_PLB cell viability assay (AID 1918965; note: nearly all actives have a fitted effect of over 55% in size; note: potency is the fitted concentration of half-maximal effect)
How it was run: (§4)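 We plated 500 myeloma cells per well, pinned in MIPE 4.0 compounds, and incubated for 48 hours at 37C. ATP was then quantified with CellTiter-Glo, with DMSO and media-only wells defining 100% and 0%.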

[6] = Quantitative High-Throughput drug screen in 47 multiple myeloma cell lines against the NCATS MIPE library collection: JJN3_DSMZ cell viability assay (AID 1918966; note: nearly all actives have a fitted effect of over 50% in size; note: potency is the fitted concentration of half-maximal effect)
How it was run: as §2

[7] = Quantitative High-Throughput drug screen in 47 multiple myeloma cell lines against the NCATS MIPE library collection: Karpas25_ECACC cell viability assay (AID 1918968; note: nearly all actives have a fitted effect of over 35% in size; note: potency is the fitted concentration of half-maximal effect)
How it was run: as §2

[8] = Quantitative High-Throughput drug screen in 47 multiple myeloma cell lines against the NCATS MIPE library collection: NCIH929_DSMZ cell viability assay (AID 1918978); note: nearly all actives have a fitted effect of over 35% in size; note: potency is the fitted concentration of half-maximal effect
How it was run: (§5)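 Plated at 500 cells per well, myeloma lines received MIPE 4.0 compounds by pin tool. Following 48 h culture at 37 °C, CellTiter-Glo luminescence gave viability relative to DMSO and media-only controls.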

[9] = Quantitative High-Throughput drug screen in 47 multiple myeloma cell lines against the NCATS MIPE library collection: Karpas620_DSMZ cell viability assay (AID 1918959); note: nearly all actives have a fitted effect of over 30% in size; note: potency is the fitted concentration of half-maximal effect
How it was run: as §3

[10] = Quantitative High-Throughput drug screen in 47 multiple myeloma cell lines against the NCATS MIPE library collection: KMS27_JCRB cell viability assay (AID 1918970); note: nearly all actives have a fitted effect of over 30% in size
How it was run: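 Each line is seeded at 500 cells per well and treated with library compounds for 48 hours under 37 °C, 5% CO2. CellTiter-Glo is then added for 5 min at room temperature before median relative luminescence is recorded.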

[11] = Quantitative High-Throughput drug screen in 47 multiple myeloma cell lines against the NCATS MIPE library collection: KMS12BM_JCRB cell viability assay (AID 1918971); note: nearly all actives have a fitted effect of over 35% in size; note: potency is the fitted concentration of half-maximal effect
How it was run: as §4

[12] = Quantitative High-Throughput drug screen in 47 multiple myeloma cell lines against the NCATS MIPE library collection: KMS12PE_JCRB cell viability assay (AID 1918972); note: nearly all actives have a fitted effect of over 30% in size; note: potency is the fitted concentration of half-maximal effect
How it was run: as §4

[13] = Quantitative High-Throughput drug screen in 47 multiple myeloma cell lines against the NCATS MIPE library collection: MOLP8_DSMZ cell viability assay (AID 1918977); note: nearly all actives have a fitted effect of over 45% in size; note: potency is the fitted concentration of half-maximal effect
How it was run: as §5

[14] = Quantitative High-Throughput drug screen in 47 multiple myeloma cell lines against the NCATS MIPE library collection: KHM11_PLB cell viability assay (AID 1918962); note: nearly all actives have a fitted effect of over 35% in size; note: potency is the fitted concentration of half-maximal effect
How it was run: as §3

[15] = Quantitative High-Throughput drug screen in 47 multiple myeloma cell lines against the NCATS MIPE library collection: H1112_PLB cell viability assay (AID 1918967; note: nearly all actives have a fitted effect of over 30% in size; note: potency is the fitted concentration of half-maximal effect)
How it was run: as §2

[16] = Quantitative High-Throughput drug screen in 47 multiple myeloma cell lines against the NCATS MIPE library collection: KMS26_JCRB cell viability assay (AID 1918975); note: nearly all actives have a fitted effect of over 45% in size; note: potency is the fitted concentration of half-maximal effect
How it was run: as §4

[17] = Quantitative High-Throughput drug screen in 47 multiple myeloma cell lines against the NCATS MIPE library collection: JIM1_ECACC cell viability assay (AID 1918964; note: potency is the fitted concentration of half-maximal effect)
How it was run: as §2

[18] = Quantitative High-Throughput drug screen in 47 multiple myeloma cell lines against the NCATS MIPE library collection: KMS20_JCRB cell viability assay (AID 1918973); note: potency is the fitted concentration of half-maximal effect; nearly all actives have a fitted effect of over 45% in size
How it was run: as §2

[19] = Quantitative High-Throughput drug screen in 47 multiple myeloma cell lines against the NCATS MIPE library collection: KMS21BM_JCRB cell viability assay (AID 1918974); conditions: ATP luminescence, 48 h; viability: at 45.8 µM (top of the series) unless noted; note: potency is the fitted concentration of half-maximal effect
How it was run: as §2

Measured: Potency

CC(COc1ccccc1)N(CCCl)Cc1ccccc1 (stereo not given)
active: [2] 16.6 µM
inactive: [1] | [3] | [4] | [5] | [6] | [7] | [8]

Cc1cnc(C(=O)NCCc2ccc(S(=O)(=O)NC(=O)NC3CCCCC3)cc2)cn1
inactive: [2] | [9] | [10] | [13] | [8]
active: [1] 18.7 µM | [3] 18.7 µM | [11] 18.7 µM | [12] 14.8 µM

NC(CO)C(=O)NNCc1ccc(O)c(O)c1O (stereo not given)
active: [1] 23.5 µM | [6] 11.8 µM | [11] 20.9 µM | [16] 33.2 µM | [13] 10.5 µM
not listed: [3] | [17] | [18] | [19]
inactive: all other assays above

O=C(C1CCCCC1)N1CC(=O)N2CCc3ccccc3C2C1 (stereo not given)
not listed: [4] | [5] | [6] | [8] | [11] | [17] | [18] | [19]
inactive: all other assays above

Cc1ccccc1N1C(=O)c2cc(S(N)(=O)=O)c(Cl)cc2NC1C (stereo not given)
active: [6] 4.69 µM
inactive: [1] | [2] | [3] | [14] | [15] | [7] | [11] | [16] | [8]

OCCN1CCN(CCCN2c3ccccc3Sc3ccc(C(F)(F)F)cc32)CC1
active: [1] 18.7 µM | [9] 18.7 µM | [3] 20.9 µM | [17] 16.6 µM | [5] 16.6 µM | [15] 23.5 µM | [7] 2.96 µM | [12] 9.35 µM | [18] 16.6 µM | [19] 14.8 µM | [16] 20.9 µM | [8] 20.9 µM

CCC1(c2ccccc2)C(=O)NCNC1=O
inactive: [1] | [16] | [13]
active: [2] 14.8 µM | [14] 5.26 µM | [5] 3.32 µM | [15] 2.96 µM | [7] 1.66 µM | [8] 1.32 µM

NS(=O)(=O)c1cc2c(cc1Cl)NCNS2(=O)=O
active: [6] 7.43 µM | [15] 9.35 µM
inactive: [1] | [2] | [3] | [5] | [10] | [12] | [13] | [8]

CC(C)(C)C(=O)Oc1ccc(S(=O)(=O)Nc2ccccc2C(=O)NCC(=O)O)cc1
active: [15] 18.7 µM
inactive: [1] | [2] | [4] | [17] | [10] | [11] | [12] | [16]

O=C1N(c2ccccc2)c2ccccc2C1(Cc1ccncc1)Cc1ccncc1
active: [18] 0.001 µM | [16] 37.2 µM
not listed: [2] | [5] | [11] | [13] | [17] | [19]
inactive: all other assays above

CCCNCC(O)COc1ccccc1C(=O)CCc1ccccc1 (stereo not given)
inactive: [1] | [6] | [15] | [11] | [13] | [8]
active: [7] 16.6 µM

O=c1[nH]cc(F)c(=O)[nH]1
active: [1] 1.87 µM | [3] 10.5 µM | [5] 5.26 µM | [12] 4.69 µM
inactive: [15] | [16]

COc1nc(C)nc(Cl)c1NC1=NCCN1
active: [15] 7.43 µM | [7] 9.35 µM | [8] 10.5 µM
inactive: [1] | [2] | [14] | [17] | [10] | [11] | [12] | [16]

NCCc1cnc[nH]1
not listed: [4] | [9] | [13] | [14] | [17] | [18] | [19]
inactive: all other assays above

Cn1c(=O)c2[nH]cnc2n(C)c1=O
not listed: [2] | [4] | [6] | [17] | [18] | [19]
inactive: all other assays above

Nc1ccn([C@H]2CC[C@@H](CO)O2)c(=O)n1
inactive: [1] | [2] | [3] | [15] | [12] | [16] | [13]
active: [4] 26.4 µM

COc1ccc2c(c1)c(CC(=O)O)c(C)n2C(=O)c1ccc(Cl)cc1
inactive: [1] | [9] | [3] | [4] | [13]
active: [5] 16.6 µM | [7] 20.9 µM | [8] 18.7 µM

COc1ccccc1N1CCN(CC(O)COc2cccc3ccccc23)CC1 (stereo not given)
active: [1] 9.35 µM | [15] 16.6 µM | [7] 11.8 µM
inactive: [3] | [6] | [12] | [13] | [8]

COc1ccc(C2CNC(=O)C2)cc1OC1CCCC1 (stereo not given)
not listed: [3] | [5] | [6] | [7] | [9] | [14] | [18] | [19]
inactive: all other assays above
